The record followed here is PubChem BioAssay AID1443 (Sanford-Burnham Center for Chemical Genomics, 2008).

The whole screen tested about 220,000 compounds, of which about 880 (0.4%) were called active. Shown is part of a subset that was picked to be rich in actives. Unmarked numbers belong to inactive results.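 How the source made its calls: active means cell killing above 50% in the first pass at 4 µM, then a duplicate retest at 5 µM averaging 50% or more; inactive means the rest.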

This experiment can be described thus: compounds killing PPC-1 cancer cells with TRAIL present, primary screen, TRAIL potentiator project, ATPLite luminescence, uHTS (AID 1443).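 Further: plate controls were cells with TRAIL plus DMSO for no effect and medium-only wells lacking cells for full effect.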 The following applies: PPC-1 cells + TRAIL, ATPLite viability luminescence, stronger effect = higher value; at 4 µM unless noted. A general note: ATP-based viability assays read luminescence as a measure of living cells.
For `Cc1c(C2=CCN(S(=O)(=O)c3ccc(Cl)cc3)CC2)c2ccccc2n1C`, the cell killing (% activity) is 31.7%. On to `CN1CCN(CC#CCC2(O)c3ccccc3-c3ccccc32)CC1`, for which the cell killing (% activity) was 1.7%. Next, `O=C(Nc1ccccc1)C1CC(=O)n2c(nc3ccccc32)N1` (configuration not stated): 1.1%; `O=C(CSc1nnc(C2CC2)n1Cc1ccccc1)Nc1cccnc1Cl`: 9.8%. In the case of `COc1ccccc1NC(=O)CCSc1nnc(-c2ccc(O)cc2)o1` it was -2.2%; in that of `COc1cc(SC)ccc1C(=O)Nc1nc(C)cs1`, 96% [at 5 µM] (active). Next, `COC(=O)c1sc(NC(=S)NC(=O)c2ccc(C)cc2)nc1C`: 27.1%.

Consider `NS(=O)(=O)c1ccc(NC(=S)Nc2ccc(Br)c(Cl)c2)cc1`, for which the cell killing (% activity) is 12%. In the case of `COc1ccc(C(=O)/C=C/Nc2ccccn2)cc1` it was 74.5% [at 5 µM] (active). In the case of `CCOC(=O)c1nnn2c1nc(N1CCN(c3ccccc3)CC1)c1ccccc12` it was 3.6%; in that of `Cc1ccc(C(=O)NNC2=Nc3cc([N+](=O)[O-])ccc3OC2)cc1`, -2.5%.

As to `Cc1ccc2nsnc2c1S(=O)(=O)N1CCCC1C(=O)O` (configuration not stated), the cell killing (% activity) is 13.9%. Next, `N=c1n(CCc2ccccc2)c2ccccc2n1Cc1ccccc1F`: 53.1% (active). As to `COc1ccc(Cn2c(O)c(/C=C3/C=CC=N3)c(=O)[nH]c2=O)cc1`, the cell killing (% activity) was 5.9%. `CC12C(=O)N(c3ccccc3)C(=O)C1C(c1ccccc1)N1CCCN12` (configuration not stated): the cell killing (% activity) is 8.2%. Regarding `CCN(CC)C(=O)CS(=O)CC(=O)Nc1cc(OCCOC)c(Cl)cc1Cl` (configuration not stated), the cell killing (% activity) was 3.5%. In the case of `COc1cccc(/C=N/NC(=O)c2cccc([N+](=O)[O-])c2)c1OS(=O)(=O)c1ccc(C)cc1` it was -0.7%. Next, `COc1ccc(-c2noc(-c3cccc(OC)c3OC)n2)cc1OC`: 18.8%; `CC(=O)NC1C(Oc2ccc(C)cc2)OC2COC(c3ccco3)OC2C1O` (configuration not stated): 2.4%; `COc1ccccc1CNC(=O)c1ccc(SC)cc1OC`: 16.9%.

In the case of `COc1ccc(NC(=O)C2=NNC(=O)CC2)cc1S(=O)(=O)N1CCCCC1`, the cell killing (% activity) is 2.4%. In the case of `CCC/C(C)=N\Nc1nc2c(c(=O)n(C)c(=O)n2C)n1C`, the cell killing (% activity) is 8%. In the case of `COC(=O)C(=Nc1ccccc1)/C(C(=O)C(=O)N(C)c1ccccc1)=C(\O)c1ccc(Cl)cc1` it was -15.5%; in that of `COc1ccc(-c2nc(-c3ccccc3)no2)c(OC)c1`, 68% [at 5 µM] (active); in that of `O=C(NN1C(=O)C2C(C1=O)C1C=CC2C12CC2)c1ccccc1Cl` (configuration not stated), 15.1%. Next, `Fc1ccccc1Cc1ccc(Cl)nn1`: 22.4%; `COCCNC(=O)/C(C#N)=C/c1cccc(OCc2ccccc2)c1`: 6.3%. In the case of `COc1ccc(-c2cn3ccc(C)cc3n2)cc1` it was 89% [at 5 µM] (active); in that of `COc1cccc(NC(=O)CC(c2ccc(OC(C)C)cc2)c2ccccc2OC)c1` (configuration not stated), 22.6%.

For `COc1ccc(-c2csc(Nc3ccccn3)n2)cc1`, the cell killing (% activity) was 26.9%. With `O=C(Nc1nnc(SCc2ccccc2Cl)s1)c1cccc([N+](=O)[O-])c1`, the cell killing (% activity) was 2.1%. With `Cc1[nH]n(-c2ccccc2)c(=O)c1/C=N/NC(=O)c1ccoc1C`, the cell killing (% activity) is 29.6%. In the case of `Cn1c(CC2Sc3ccccc3NC2=O)nnc1SCC(=O)c1ccc(Cl)cc1` (configuration not stated) it was 5.2%; in that of `O=C(NNC(=O)c1ccc(Cl)cc1Cl)c1cccs1`, 35.4%. In the case of `c1c2c(cc3sc(N4CCCCC4)nc13)OCCO2` it was 65.8% (active). As for `Cc1ccccc1NC(=S)N(CCCN1CCOCC1)Cc1cccs1`, the cell killing (% activity) is 8.5%. Next, `CC(C)NC(=O)NCCCCCCS(C)=O` (configuration not stated): 20.6%; `O=c1c2cc(-c3ccccc3)sc2nc2n1N=C(c1cccs1)CS2`: 30.8%. With `CC(=O)c1sc(NC(=O)c2ccc(C)cc2)nc1C`, the cell killing (% activity) is 56.3% [at 5 µM] (active). Next, `CC(NC(=O)CCC(=O)N1CCN(S(=O)(=O)c2ccc(Cl)cc2)CC1)c1ccccc1` (configuration not stated): 16.9%; `COc1ccc(NC(=O)C2CCC(CNc3c(N4CCCCC4)c(=O)c3=O)CC2)c(OC)c1` (configuration not stated): -39.4%; `CCn1cc(CN2CCCC(CNS(=O)(=O)Cc3ccccc3)C2)cn1` (configuration not stated): 14.8%. In the case of `O=C(COC(=O)Cc1ccc(Br)cc1)Nc1c(F)c(F)c(F)c(F)c1F` it was 17%. In the case of `COc1cccc(-c2cc(C(=O)N/N=C/c3ccc(OC)c(COC(C)=O)c3)c3ccccc3n2)c1` it was 4.5%; in that of `Nc1ccccc1SC(C[N+](=O)[O-])c1ccccc1` (configuration not stated), 6.4%.

As for `COc1ccc(OC)c(C(=O)c2ccc(Cl)cc2)c1`, the cell killing (% activity) was -11.3%.

As to `Cc1c(C(=O)c2cccc([N+](=O)[O-])c2)c2ccccn2c1CCC#N`, the cell killing (% activity) was 33.6%.

For the compound `Cc1ccc(SCC(=O)c2sc(-c3ccccc3)nc2C)cc1`, the cell killing (% activity) was 8.5%. For the compound `O=C(Oc1ccccc1)c1ccc2nccnc2c1`, the cell killing (% activity) was 25.8%. In the case of `COc1ccc(-c2cn3ccsc3n2)cc1` it was 46.2%; in that of `Cn1c(=NC(=O)CSCC(=O)N2CCCCC2)sc2ccccc21`, 21.3%. Consider `Oc1ccc(-c2[nH]ncc2-c2nc3ccccc3s2)c(O)c1`, for which the cell killing (% activity) was 14.3%. In the case of `COc1ccc(/C=N/Nc2nc3ccccc3o2)cc1OC` it was 33%; in that of `Fc1ccccc1Cn1cnc(NC(=S)NCCc2ccccc2)n1`, 23.7%; in that of `Cc1noc(C)c1S(=O)(=O)N(C)Cc1ccccc1`, 17.3%. Next, `COc1ccc(C(=O)Nc2ccccc2C(=O)N/N=C/c2ccccc2OC)cc1`: 28.7%; `O=C(Nc1nc2ccccc2s1)c1ccc2c(c1)OCO2`: 61.1% (active). In the case of `Cc1ccc(NC(=O)CCC(=O)N/N=C/c2ccco2)c(C)c1` it was 5.1%.

In the case of `CCC(C)N1C(=S)SC(C)(C)C1N(O)C(=O)NC1CCCCC1` (configuration not stated), the cell killing (% activity) is 13.9%. Next, `O=C(Cn1c(=S)nc2ccccn21)N1CCc2ccccc2C1`: -12%. Next, `COc1cc(/C=N/Nc2nn3cnnc3c3ccccc23)cc(OC)c1OC`: 58.2% (active); `Cc1noc(/C=C/c2ccco2)c1S(=O)(=O)N1CCC(C(=O)Nc2ccc(Cl)cn2)CC1`: 24.3%.
